The source of these data is PubChem BioAssay (NCI).

The panel holds about 83,000 compounds, 20% with a hit somewhere; the sample as a whole holds those more often.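 Method: cells in 96-well plates; compound added at one concentration; 48 h incubation; percent growth measured; values under 10 scored active.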 Values without a mark were called inactive. Activity calls are given as the source filed them.

Some test systems named below: DU-145 prostate; K-562 leukemia; MALME-3M melanoma; MDA-MB-231 breast; RXF 393 renal; SF-268 CNS; SF-295 CNS; SF-539 CNS; UACC-257 melanoma; M14 melanoma; HCT-15 colon; HT29 colon; SNB-75 CNS; SNB-19 CNS; U251 CNS; PC-3 prostate; SK-MEL-5 melanoma; UACC-62 melanoma; LOX IMVI melanoma; SK-MEL-28 melanoma.
Holding throughout (assay): NCI-60 one-dose screen, 48 h (100 = growth as untreated, 0 = no growth, -100 = all killed)
Settings in all cases: 10 µM unless noted

Consider `CCC(c1cccc(O)c1)C(CC)c1cccc(O)c1` (stereo not drawn), for which the growth is 86% with DU-145 prostate; 17.1% in the test on K-562 leukemia; 54.8% in the test with MALME-3M melanoma; 64.2% in the test on MDA-MB-231 breast; 79.5% in the test with RXF 393 renal; 63.7% in the test on SF-268 CNS. In addition, the growth in the test on SF-295 CNS is 58.3%; with SF-539 CNS, 39.1%; in the test with UACC-257 melanoma it was 71.8%; in the test with M14 melanoma it was 23.8%; in the test with HCT-15 colon, 49%; in the test on HT29 colon, 42%. Further, the growth is 42.7% with SNB-75 CNS; 71.2% in the test on SNB-19 CNS; 45.5% in the test with U251 CNS; 56.4% in the test on PC-3 prostate; 32.3% in the test with SK-MEL-5 melanoma; 30.1% in the test on UACC-62 melanoma. The growth is 57.8% in the test with LOX IMVI melanoma and 63.2% in the test with SK-MEL-28 melanoma.

In the case of `CN(C)CCOc1ccc2c(c1)C(=O)/C(=C\c1ncc([N+](=O)[O-])n1C)C2`, the growth in the test on DU-145 prostate was -37.8% (active); in the test on K-562 leukemia, -39.7% (active); with MALME-3M melanoma, -72.7% (active); in the test with MDA-MB-231 breast, -21.1% (active); in the test on RXF 393 renal, -60.5% (active); in the test on SF-268 CNS, -44.4% (active). In addition, the growth with SF-295 CNS was -12.7% (active); with SF-539 CNS it was -73.2% (active); with UACC-257 melanoma it was -38.6% (active); in the test with M14 melanoma, -67.2% (active); with HCT-15 colon, -10.2% (active); with HT29 colon, -32.6% (active). Further, the growth was -86.6% (active) with SNB-75 CNS; -39.2% (active) with SNB-19 CNS; -14.4% (active) in the test on U251 CNS; -11.2% (active) in the test with PC-3 prostate; -97.6% (active) in the test with SK-MEL-5 melanoma; -59.7% (active) with UACC-62 melanoma. Also, the growth in the test with SK-MEL-28 melanoma was -71.2% (active).

For the compound `COC(=O)[C@@]12OC[C@]34[C@H]([C@@H](O)[C@@H]1O)[C@@]1(C)[C@H](O)C(=O)C=C(C)[C@@H]1C[C@H]3OC(=O)C(OC(C)=O)[C@@H]24` (stereo partly drawn), the growth was -64.4% (active) with DU-145 prostate; -60% (active) in the test with K-562 leukemia; -70.1% (active) in the test with MALME-3M melanoma; -39.5% (active) in the test with MDA-MB-231 breast; -63.6% (active) in the test with RXF 393 renal; -31.2% (active) in the test with SF-268 CNS. Moreover, the growth is -53.9% (active) with SF-295 CNS; -36.7% (active) in the test with SF-539 CNS; -54.4% (active) in the test on UACC-257 melanoma; -84.9% (active) with M14 melanoma; -27.3% (active) with HCT-15 colon; 6.8% (active) in the test with HT29 colon. The growth in the test on SNB-75 CNS was -80.1% (active); in the test with SNB-19 CNS, -18.8% (active); in the test with U251 CNS it was -31.4% (active); in the test on PC-3 prostate it was -51% (active); with SK-MEL-5 melanoma, -76.9% (active); in the test on UACC-62 melanoma, -88.8% (active). Further, in the test with SK-MEL-28 melanoma, the growth is -51.5% (active).

On to `CNc1ccc(N)cc1`, for which the growth was 121% with DU-145 prostate; 135% in the test on K-562 leukemia; 98.1% with MALME-3M melanoma; 99% in the test with MDA-MB-231 breast; 214% in the test with RXF 393 renal; 114% in the test with SF-268 CNS. The growth in the test with SF-295 CNS is 108%; in the test on SF-539 CNS, 96.8%; with UACC-257 melanoma, 137%; in the test on M14 melanoma it was 112%; in the test on HCT-15 colon, 109%; in the test on HT29 colon, 107%. In addition, the growth in the test on SNB-75 CNS was 67.3%; in the test on SNB-19 CNS it was 104%; in the test with U251 CNS it was 117%; with SK-MEL-5 melanoma it was 101%; in the test on UACC-62 melanoma it was 89.3%; with LOX IMVI melanoma, 104%. Further, the growth with SK-MEL-28 melanoma was 140%.

As to `S=C(N/N=C/c1ccccn1)Nc1ccccn1`, the growth is 28.4% with DU-145 prostate; 8.45% (active) in the test on K-562 leukemia; 10.6% in the test on MALME-3M melanoma; 42.4% in the test on MDA-MB-231 breast; 2.43% (active) with RXF 393 renal; 32% in the test with SF-268 CNS. Further, the growth in the test with SF-295 CNS was 27.1%; in the test with SF-539 CNS it was 14.1%; in the test with UACC-257 melanoma, -14.9% (active); with M14 melanoma, 0.168% (active); in the test on HCT-15 colon it was 23.8%; with HT29 colon, 10.4%. Moreover, the growth with SNB-75 CNS is 46.1%; with SNB-19 CNS, 50.5%; with U251 CNS it was 10.1%; with PC-3 prostate it was 33.4%; in the test on SK-MEL-5 melanoma it was -22.2% (active); with UACC-62 melanoma, 1.53% (active). In addition, the growth in the test on SK-MEL-28 melanoma is 21.5%.

On to `O=C1NC(=O)/C(=C/C=C/c2ccccc2)S1`, for which the growth with DU-145 prostate is 50.3%; in the test with K-562 leukemia, 31.1%; in the test on MALME-3M melanoma it was 60.2%; in the test on MDA-MB-231 breast, 82.5%; in the test on RXF 393 renal, 66.3%; in the test on SF-268 CNS it was 31.8%. Moreover, the growth with SF-295 CNS is 14.3%; with SF-539 CNS, -6.41% (active); in the test on UACC-257 melanoma, 45.1%; in the test on M14 melanoma it was 12.3%; in the test with HCT-15 colon, 54.1%; in the test on HT29 colon it was 56.6%. The growth is 59.7% in the test with SNB-75 CNS; 28.3% in the test with SNB-19 CNS; 17.1% with U251 CNS; 87.5% in the test on PC-3 prostate; 25% in the test on SK-MEL-5 melanoma; 1.33% (active) in the test on UACC-62 melanoma. The growth in the test with SK-MEL-28 melanoma was 84.6%.

In the case of `Nc1nc(N)c2c(ccc3c2ccn3Cc2cccc([N+](=O)[O-])c2)n1`, the growth in the test with DU-145 prostate was -97% (active); in the test on K-562 leukemia, 31.8%; with MALME-3M melanoma, -82.7% (active); in the test with MDA-MB-231 breast it was -87.9% (active); with RXF 393 renal, -83.6% (active); in the test on SF-268 CNS it was -78% (active). In addition, the growth in the test with SF-295 CNS is -93.3% (active); with SF-539 CNS, -96.7% (active); in the test on UACC-257 melanoma, -78.9% (active); with M14 melanoma, -83.2% (active); in the test with HCT-15 colon, -84.6% (active); in the test on HT29 colon, -60% (active). The growth with SNB-75 CNS is -89.8% (active); in the test on SNB-19 CNS it was -92.2% (active); with U251 CNS, -87.9% (active); in the test with PC-3 prostate it was -54.1% (active); with SK-MEL-5 melanoma, -98% (active); with UACC-62 melanoma, -94.8% (active). Further, the growth with SK-MEL-28 melanoma was -97.1% (active).

Regarding `CCOC(=O)c1c(C)[nH]c(CO)c1C`, the growth in the test on DU-145 prostate is 101%; with K-562 leukemia, 101%; with MALME-3M melanoma, 91.1%; in the test on MDA-MB-231 breast, 104%; with RXF 393 renal it was 134%; with SF-268 CNS, 96.7%. Also, the growth in the test on SF-295 CNS was 95.1%; with SF-539 CNS, 104%; with UACC-257 melanoma, 94.2%; with M14 melanoma, 95.5%; in the test on HCT-15 colon it was 106%; in the test with HT29 colon it was 96.4%. The growth is 101% in the test on SNB-75 CNS; 98.4% in the test with SNB-19 CNS; 99% with U251 CNS; 98.1% in the test on PC-3 prostate; 99.1% in the test on SK-MEL-5 melanoma; 93.4% in the test with UACC-62 melanoma. Also, in the test with SK-MEL-28 melanoma, the growth is 103%.
